Rab2 wt GTP: modulators of GTP binding to Rab2A wildtype, primary screen, biochemical, dog, bead-based flow cytometry, multiplex; GST-Rab2 wt beads, Bodipy-GTP binding; GTP binding activity, % at 10 µM; Ras-related protein Rab-2A (Canis lupus familiaris), P61105; actives 0.19% (n = 190,000); AID 760, 2007;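 active = GTP binding activity at least 20 points away from 100%, either lowered or raised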;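 also: 0% = beads with excess unlabeled GTP and 100% = no-compound control corrected for plate trend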
Rac1 mut GTP: GTP binding modulators of activated mutant Rac1, primary screen, biochemical, bead-based flow cytometry, multiplex, fluorescent GTP. Ras-related C3 botulinum toxin substrate 1 (Homo sapiens), P63000. GST-Rac1 activated beads; actives lie on both sides; 100% means binding = to untreated wells. percent activity (GTP binding), % at 10 µM. actives 0.11% (n = 190,000);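 active = GTP binding at least 20 percentage points away from the 100% baseline, in either direction, so actives lie on both sides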
Cdc42 wt GTP: modulators of GTP binding to wildtype Cdc42, primary screen, biochemical, multiplex bead flow cytometry, Bodipy-GTP; Cell division control protein 42 homolog (Homo sapiens), P60953; GST-Cdc42 beads; actives lie on both sides; percent activity (GTP binding), % at 10 µM; actives 0.2% (n = 190,000);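 active = percent activity GTP binding at least 20 points away from the 100% baseline, either down as inhibitor or up as activator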;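 also: median bead fluorescence of bound Bodipy-FL-GTP at 100 nM; 0% = excess unlabeled GTP control and 100% = no compound control; below 100% means less GTP binding so inhibitor and above means activator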
Target sequence (P60953 whole entry, looked up): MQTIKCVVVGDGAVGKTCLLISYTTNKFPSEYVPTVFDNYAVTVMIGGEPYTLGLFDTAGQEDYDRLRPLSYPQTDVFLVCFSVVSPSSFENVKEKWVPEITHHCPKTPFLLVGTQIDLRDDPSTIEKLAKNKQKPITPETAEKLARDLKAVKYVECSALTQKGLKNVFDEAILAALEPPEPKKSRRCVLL
HRas wt GTP bind: modulators of GTP binding to HRas wildtype, primary screen, biochemical, bead-based flow cytometry, multiplex; GTPase HRas (Homo sapiens), P01112; GST-Ras wt beads, Bodipy-FL-GTP binding; actives lie on both sides; GTP binding activity, % at 10 µM; actives 0.14% (n = 190,000); AID 759, 2007;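 active = GTP binding activity at least 20% away from the 100% baseline, either lowered as inhibitor or raised as activator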;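 also: 0% = unlabeled GTP competition control and 100% = no-compound control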
Target sequence (P01112 whole entry, looked up): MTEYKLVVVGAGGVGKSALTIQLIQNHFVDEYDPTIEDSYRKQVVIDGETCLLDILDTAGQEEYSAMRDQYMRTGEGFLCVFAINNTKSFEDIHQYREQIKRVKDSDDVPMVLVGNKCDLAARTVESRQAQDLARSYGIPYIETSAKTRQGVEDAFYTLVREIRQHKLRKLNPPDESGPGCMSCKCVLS
Rab7 wt modul: modulators of GTP binding to Rab7, primary screen, biochemical, wildtype, multiplex bead flow cytometry. actives 0.055% (n = 190,000). GTP binding activity (percent of control), % at 10 µM. Rab7 GTPase wild type (dog), Bodipy-FL-GTP binding. GST-Rab7 beads, fluorescent GTP binding; actives lie on both sides; untreated = 100%, excess cold GTP = 0%;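 active = fluorescent GTP binding to Rab7 beads changed by at least 20 points from the 100% baseline, either direction, mostly lower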;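 also: median green fluorescence of bound Bodipy-FL-GTP per Rab7 bead population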
Rac1 wt modul: wildtype Rac1 GTP binding modulators, primary screen, biochemical, GST-Rac1 beads, flow cytometry, multiplex; fluorescent GTP binding; actives lie on both sides; 0 = cold GTP competed, 100 = untreated; actives 0.27% (n = 190,000); GTP binding activity (% of control), % at 10 µM; AID 757, 2007; Ras-related C3 botulinum toxin substrate 1 (Homo sapiens), P63000;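 active = GTP binding activity at least 20 points away from the 100% control level, either lower or higher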
Starred values were filed as active, the others as inactive; [ ] = remark or other dose. Sampled rows, rich in hits. Any-hit rate of the full collection: about 0.37%.

SMILES	Rab2 wt GTP	Rac1 mut GTP	Cdc42 wt GTP	HRas wt GTP bind	Rab7 wt modul	Rac1 wt modul
Nc1nonc1C(=O)NCCN=Cc1ccccc1O	103	101	106	104	99	105
CC(C)Cc1nnc(NC(=O)CSc2nc(-c3ccccc3)cc(=O)[nH]2)s1	89	83	84	88	95	84
Cc1cc(OC(=O)c2c(F)cc(F)cc2F)nc(C)n1	92	93	91	94	94	95
Nc1c(S(=O)(=O)c2ccccc2)c2nc3ccccc3nc2n1/N=C/c1cccc(O)c1	70*	87	74*	73*	95	88
COC(=O)c1ccc(NC(=O)Cn2nc(C)cc2C)cc1	103	98	99	100	107	98
COc1ccc2nc(-n3c(O)c(C4=c5ccccc5=NC4=O)[nH]c3=S)sc2c1	89	91	93	91	94	92
CCOc1ccccc1C1C(C(=O)OC)=C(N)OC2=C1C(=O)CCC2 (stereo unspecified)	118	110	125*[activator]	116	111	133*[activator]
OC(CNCCc1ccc(Cl)cc1)COc1ccc2ccccc2c1 (stereo unspecified)	78*	77*	77*	80	90	81
O=C1NN(c2ccccc2)C(=O)/C1=C/c1ccc(-c2ccc(Cl)c(C(=O)O)c2)o1	87	84	87	88	93	88
c1ccc(Nc2nc(-c3ccccn3)cs2)cc1	101	98	102	102	104	105
CCCc1nc2oc3c(=O)[nH]cnc3c2c2c1CCCC2	81	85	82	82	93	79*
O=C(C1CCCO1)N1CCN(C(=S)Nc2ccccc2C(F)(F)F)CC1 (stereo unspecified)	125*[activator]	104	108	117	108	109
Cc1cc(NC(=O)CSc2nc(-c3ccccc3)c(C#N)c(=O)[nH]2)no1	78*	76*	75*	75*	77*	77*
OC(COc1ccc2ccccc2c1)Cn1ccnc1 (stereo unspecified)	97	96	98	98	97	98
O=C(O)c1cccnc1SCc1ccccc1Cl	118	121*[activator]	122*[activator]	116	115	131*[activator]
COc1ccc(S(=O)(=O)Cc2ccc(C(=O)N3CCN(c4cc(Cl)ccc4C)CC3)o2)cc1	72*	76*	74*	80	77*	76*
Cc1cccc(NCC(O)Cn2cnc3c2c(=O)n(C)c(=O)n3C)c1 (stereo unspecified)	115	104	116	114	106	107
C=CCN1C(=NC(=O)CCCC(=O)O)SC2CS(=O)(=O)CC21 (stereo unspecified)	99	99	104	97	76*	100
O=C(Nc1c(F)cccc1F)c1cnc(N2CCN(c3ccccn3)CC2)c2ccccc12	97	106	103	101	101	131*[activator]
CC[n+]1oc(-c2ccccc2)cc1C	95	98	96	97	94	98
NC(=O)c1c(NC(=O)c2cnccn2)sc2c1CCCC2	80	85	82	83	87	70*
COc1cc(C)c2c(c1C=O)Oc1c(c(C)c(O)c3c1C(O)OC3=O)OC2=O (stereo unspecified)	80	76*	78*	81	84	80
O=C(CSc1ccc2nnc(-c3ccncc3)n2n1)Nc1nccs1	80	86	79*	83	86	71*
COC(=O)CC1C(=O)NCCN1C(=O)CSc1nnnn1-c1ccc(Cl)cc1 (stereo unspecified)	95	96	98	96	96	97
O=C(CN1CCCCC1)N1CCCc2ccccc21	102	101	104	103	100	106
SMILES	Rab2 wt GTP	Rac1 mut GTP	Cdc42 wt GTP	HRas wt GTP bind	Rab7 wt modul	Rac1 wt modul
CNC(=O)COC(=O)c1cc(NC(=O)c2ccco2)c(OC)c(OC)c1	80	87	78*	81	87	83
COc1cccc(/C=N/n2c(N)c(S(=O)(=O)c3cccs3)c3nc4ccccc4nc32)c1OC	85	89	81	84	91	88
Cc1ccccc1NC(=S)N(C)Cc1cn(C)c2ccccc12	102	101	104	103	103	106
O=C1COc2ccc(C(=O)c3ccccc3C(=O)NCc3ccccc3)cc2N1	100	100	103	101	102	104
CCOc1ccc(-n2c(C)nc(O)c2N=Nc2ccccc2)cc1	95	96	95	95	97	94
O=C(O)CSc1ccc2nnc(-c3cccnc3)n2n1	88	91	87	91	98	78*
CCOc1ccc(C(CC(=O)O)NC(=O)c2sc3ccccc3c2Cl)cc1 (stereo unspecified)	94	94	94	96	97	95
CCOc1cc(/C=C(/C#N)c2nc3ccccc3[nH]2)ccc1OCc1ccc(C(=O)O)o1	74*	86	77*	76*	92	85
N#Cc1ccccc1OCC(=O)OCC(=O)N1CCN(C(=O)c2ccco2)CC1	103	96	98	99	106	98
Cc1nonc1OCCCNc1ccc([N+](=O)[O-])cc1Cl	99	97	98	98	99	100
FC(F)(F)c1cccc(NC(=S)NNC(=S)NCc2ccccc2)c1	84	80*	81	86	86	80
O=c1c2ccccc2nc2ccc(NCc3cccs3)nn12	74*	88	76*	79*	91	74*
Cc1nnc2sc(SCC(=O)Nc3cccc(Cl)c3)nn2c1=O	100	98	96	99	105	100
O=C(O)C1CCCN1C(=O)OCc1ccccc1 (stereo unspecified)	122*[activator]	121*[activator]	128*[activator]	121*[activator]	120*[activator]	139*[activator]
COC(=O)c1c(N2C(=O)[C@H]3[C@@H](C2=O)[C@]2(C(=O)Nc4c2ccc(C)c4C)N2CCC[C@@H]32)sc(C)c1C	129*[activator]	114	110	123*[activator]	131*[activator]	124*[activator]
CCOC(=O)c1nn(-c2ccccc2)c(=O)cc1SC(C)C	63*	96	99	95	96	97

High-throughput results from PubChem.
